# Assay results as given in PubChem BioAssay (NCATS).
# Several values for one entry are separate records, joined by “and”; a condition that tells them apart may be missing. Equal values may be shown once. Results filed as inconclusive are left out. Where a call stands in place of a potency, no number is given. Unmarked numbers belong to inactive results. Activity calls are given as the source filed them. Calls come from the whole dose curve; as a rule, active = well fitted curve in the direction sought with a large enough effect; inconclusive = small, poorly fitted or top-dose-only effect, or another doubt; inactive = no such curve, though single readings can be large; an effect the other way counts as inactive or inconclusive.
# Tests used:
# KB-3-1 = experiment: Cytotoxic Profiling of Annotated Libraries Using Quantitative High-Throughput Screening (AID 1296008); details: Five cell lines viability, CellTiter-Glo ATP luminescence, 48-72 h; max response: hits give low values; note: nearly all actives have a fitted effect of over 60% in size; note: potency is the fitted concentration of half-maximal effect
# Method in brief: (§1)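 Compounds were pin-transferred onto cells and incubated 48 or 72 hr at 37 degree Celsius, 95% humidity. CellTiter-Glo was added, plates sat 10 min at room temperature, then ATP-coupled luminescence was imaged as the viability read-out.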
# NIH3T3 [1] = experiment: as above; details: Five cell lines viability, CellTiter-Glo ATP luminescence, 48-72 h; max response: hits give low values
# Method in brief: as §1
# C33A = experiment: Primary qHTS to identify gynecologic anti-cancer compounds using libraries of approved drugs and bioactive compounds (AID 1345084); details: Gynecologic cancer cell panel viability, ATPlite luminescence, 48 h; series mostly up to 57.5 µM; note: nearly all actives have a fitted effect of over 55% in size; note: potency is the fitted concentration of half-maximal effect
# Method in brief: (§2)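 Cells, 1,000 per well, were allowed to settle for 16 h at 37 C before compound addition. Five concentrations were tested for 48 h, and viability was read by ATPlite luminescence after 15 min at room temperature.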
# CASKI = experiment: as above; details: Gynecologic cancer cell panel viability, ATPlite luminescence, 48 h; series mostly up to 57.5 µM
# Method in brief: as §2
# Es-2 = experiment: as above; details: Gynecologic cancer cell panel viability, ATPlite luminescence, 48 h; series mostly up to 57.5 µM
# Method in brief: as §2
# HeLa = experiment: as above; details: Gynecologic cancer cell panel viability, ATPlite luminescence, 48 h; series mostly up to 57.5 µM
# Method in brief: as §2
# Hek293T [2] = experiment: as above; details: Gynecologic cancer cell panel viability, ATPlite luminescence, 48 h, control line for the selectivity index; series mostly up to 57.5 µM
# Method in brief: as §2
# JEG-3 = experiment: as above; details: Gynecologic cancer cell panel viability, ATPlite luminescence, 48 h; series mostly up to 57.5 µM
# Method in brief: as §2
# OV90 = experiment: as above; details: Gynecologic cancer cell panel viability, ATPlite luminescence, 48 h; series mostly up to 57.5 µM
# Method in brief: as §2
# HEK293T [3] = experiment: qHTS assay to identify novel small-molecules to repurpose for Merkel cell carcinoma treatment (AID 1296009); details: MCC and control cell lines, CellTiter-Glo viability, 72 h; at 44.8 µM (top of the series) unless noted; note: nearly all actives have a fitted effect of over 60% in size
# Method in brief: (§3)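 qHTS format: cells treated with library compounds in DMSO across 8 (NPC) or 11 (MIPE) concentrations. Readout after 72 hr at 37 degree celsius was CellTiter-Glo luminescence.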
# NIH3T3 [4] = experiment: as above; details: MCC and control cell lines, CellTiter-Glo viability, 72 h; at 44.8 µM (top of the series) unless noted
# Method in brief: as §3
# CAOV3 = experiment: Primary qHTS to identify gynecologic anti-cancer compounds using libraries of approved drugs and bioactive compounds (AID 1345084); details: Gynecologic cancer cell panel viability, ATPlite luminescence, 48 h; series mostly up to 57.5 µM; note: nearly all actives have a fitted effect of over 55% in size; note: potency is the fitted concentration of half-maximal effect
# Method in brief: as §2
# CRL-7250 = normal cell line; experiment: qHTS assay to identify novel small-molecules to repurpose for Merkel cell carcinoma treatment (AID 1296009); details: MCC and control cell lines, CellTiter-Glo viability, 72 h; at 44.8 µM (top of the series) unless noted; note: nearly all actives have a fitted effect of over 60% in size
# Method in brief: as §3
# HACAT = experiment: as above; details: MCC and control cell lines, CellTiter-Glo viability, 72 h; at 44.8 µM (top of the series) unless noted
# Method in brief: as §3
compound,measurement,setting,value
Oc1ccc2c3c1O[C@H]1[C@H](N(CCCl)CCCl)CC[C@@]4(O)[C@@H](C2)N(CC2CC2)CC[C@]314,outcome,KB-3-1,inactive
same,outcome,NIH3T3 [1],inactive
same,"activity change, negative = cytotoxicity",C33A,3.36% [at 11.6 µM]
same,"activity change, negative = cytotoxicity",CASKI,18.4% [at 11.6 µM]
same,"activity change, negative = cytotoxicity",Es-2,3.95% [at 11.6 µM]
same,"activity change, negative = cytotoxicity",HeLa,1.82% [at 11.6 µM]
same,"activity change, negative = cytotoxicity",Hek293T [2],0.845% [at 11.6 µM]
same,"activity change, negative = cytotoxicity",JEG-3,-5.35% [at 11.6 µM]
same,"activity change, negative = cytotoxicity",OV90,0.162% [at 11.6 µM]
Clc1ccc(N2C[C@H]3CC[C@@H](C2)N3)nn1,max response,KB-3-1,2.38%
same,outcome,NIH3T3 [1],inactive
same,Potency,C33A,inactive
same,Potency,CASKI,inactive
same,Potency,Es-2,inactive
same,Potency,HeLa,inactive
same,Potency,Hek293T [2],inactive
same,Potency,JEG-3,inactive
same,Potency,OV90,inactive
C=C[C@H]1[C@H](O[C@@H]2O[C@H](CO)[C@@H](O)[C@H](O)[C@H]2O)OC=C2C(=O)OCC[C@H]21,outcome,NIH3T3 [1],inactive
same,outcome,HEK293T [3],inactive
same,outcome,NIH3T3 [4],inactive
same,Potency,C33A,inactive
same,Potency,CASKI,inactive
same,Potency,Es-2,inactive
same,Potency,HeLa,inactive
same,Potency,Hek293T [2],inactive
same,Potency,JEG-3,inactive
same,Potency,OV90,inactive
CO[C@H]1[C@H](O)[C@H](O[C@H]2CC[C@]3(C)C4CC[C@]5(C)[C@H](C6=CC(=O)OC6)CC[C@]5(O)C4CC[C@@H]3C2)O[C@@H](C)[C@@H]1O (some centres not stated),Potency,KB-3-1,89.3 nM (active)
same,outcome,NIH3T3 [1],inactive
same,Potency,C33A,89.1 nM (active)
same,Potency,CAOV3,126 nM (active)
same,Potency,CASKI,224 nM (active)
same,Potency,Es-2,79.4 nM (active)
same,Potency,HeLa,89.1 nM (active)
same,Potency,Hek293T [2],89.1 nM (active)
same,Potency,JEG-3,178 nM (active)
same,Potency,OV90,282 nM (active)
CC(CCc1ccc(O)cc1)O[C@@H]1O[C@H](CO[C@H]2OC[C@](O)(CO)[C@H]2O)[C@@H](O)[C@H](O)[C@H]1O (some centres not stated),max response,NIH3T3 [1],3.14%
same,outcome,CRL-7250,inactive [at 17.4 µM]
same,outcome,HACAT,inactive [at 17.4 µM]
same,outcome,HEK293T [3],inactive [at 17.4 µM]
same,Potency,C33A,inactive
same,Potency,CASKI,inactive
same,Potency,Es-2,inactive
same,Potency,HeLa,inactive
same,Potency,Hek293T [2],inactive
same,Potency,JEG-3,inactive
same,Potency,OV90,inactive
CCOc1ccccc1-n1c(C(C)N2CCN(C(=O)COc3ccc(Cl)cc3)CC2)nc2ccccc2c1=O (configuration not stated),Potency,NIH3T3 [1],1.03 µM (active) and 933 nM (active)
same,Potency,C33A,inactive
same,Potency,CASKI,inactive
same,Potency,Es-2,3980 nM (active)
same,Potency,HeLa,inactive
same,Potency,OV90,inactive
C=CC(C)(O)CC/C=C(\C)C(=O)O[C@H]1[C@H](O)[C@@H](CO)O[C@@H](OC(=O)[C@]23CCC(C)(C)CC2C2=CCC4[C@@]5(C)CC[C@H](O[C@@H]6O[C@H](CO[C@@H]7OC[C@H](O)[C@H](O)[C@H]7O[C@@H]7OC[C@@H](O)[C@H](O)[C@H]7O)[C@@H](O)[C@H](O)[C@H]6O)C(C)(C)C5CC[C@@]4(C)[C@]2(C)CC3)[C@@H]1OC1OC(C)C(O[C@@H]2OC[C@@H](O)[C@H](O[C@@H]3OC[C@@H](O)[C@H](O)[C@H]3O)[C@H]2O)C(O)C1O (some centres not stated),outcome,NIH3T3 [1],inactive
same,outcome,HACAT,inactive [at 9.27 µM]
same,outcome,NIH3T3 [4],inactive [at 9.27 µM]
same,"activity change, negative = cytotoxicity",C33A,2.58% [at 6.55 µM]
same,"activity change, negative = cytotoxicity",CASKI,-11.5% [at 6.55 µM]
same,"activity change, negative = cytotoxicity",Es-2,0.692% [at 6.55 µM]
same,"activity change, negative = cytotoxicity",HeLa,7.46% [at 6.55 µM]
same,"activity change, negative = cytotoxicity",Hek293T [2],2.18% [at 6.55 µM]
same,"activity change, negative = cytotoxicity",JEG-3,-17.2% [at 6.55 µM]
same,"activity change, negative = cytotoxicity",OV90,-3.63% [at 6.55 µM]
CC(=O)OC12C(O)C(C)C3(O)C4C=C(C)C(=O)C4CC(CO)=CC3C1C2(C)C (configuration not stated),outcome,KB-3-1,inactive
same,outcome,NIH3T3 [1],inactive
same,Potency,C33A,inactive
same,Potency,CASKI,inactive
same,Potency,Es-2,inactive
same,Potency,HeLa,inactive
same,Potency,Hek293T [2],inactive
same,Potency,JEG-3,inactive
same,Potency,OV90,inactive
CCC1NC(=O)C2C(Cl)C(Cl)CN2C(=O)C(C(C)O)NC(=O)CC(c2ccccc2)NC(=O)C(CO)NC1=O (configuration not stated),outcome,KB-3-1,inactive
same,outcome,NIH3T3 [1],inactive
same,Potency,C33A,inactive
same,Potency,CASKI,inactive
same,Potency,Es-2,inactive
same,Potency,HeLa,inactive
same,Potency,Hek293T [2],inactive
same,Potency,JEG-3,inactive
same,Potency,OV90,inactive
CN(C(=O)Cc1ccccc1)C(CN1CCCC1)c1ccccc1 (configuration not stated),max response,KB-3-1,-9.97%
same,outcome,NIH3T3 [1],inactive
same,Potency,C33A,inactive
same,Potency,CASKI,inactive
same,Potency,Es-2,inactive
same,Potency,HeLa,inactive
same,Potency,Hek293T [2],inactive
same,Potency,JEG-3,inactive
same,Potency,OV90,inactive
